Results filed as inconclusive are left out. Calls of active or inactive are those of the source. The calls were made as follows, unless noted: active = hit-call score of the fitted dose curve at least 0.9, where 1 is the maximum; inactive = score below 0.9.
How the values were obtained:
[1] = CCTE_Shafer_MEA_acute_AB: CCTE's Alamar Blue Assay for Cytotoxicity in the Neural Acute Assay, Shafer Lab (AID 2284069; active = hit-call score of the fitted dose curve at least 0.9, where 1 is the maximum;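 also: active compounds lower the viability signal compared with DMSO wells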)
Outline: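 Resazurin reduction (CellTiter Blue, 1:6 in fresh medium) read at ex 544/em 590 nm marks viability loss relative to DMSO. Cells: primary rat cortical neuron networks on microelectrode arrays, treated after baseline recording at 13 or 15 days in vitro.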

[2] = CCTE_Shafer_MEA_dev_per_network_spike_spike_number_mean: CCTE's Neural Network Formation Assay for Mean Number of Spikes in a Network Spike, Shafer Lab (AID 2284053)
Outline: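 Mean spike count within each network spike, taken in a 0.05 s window at its peak, was recorded on days 5, 7, 9 and 12 and integrated as trapezoidal area under the curve. Rat cortical cultures on MEA plates received continuous compound from day 0, refreshed at medium changes on DIV 5 and 9.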

[3] = CCTE_Shafer_MEA_dev_per_network_spike_spike_percent: CCTE's Neural Network Formation Assay for Percent of Spikes in a Network Spike, Shafer Lab (AID 2284054)
Outline: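 Read-out: percent of spikes falling in a 0.05 s window at network-spike peak, from spontaneous MEA recordings on days 5, 7, 9 and 12; trapezoidal AUC; loss of signal versus DMSO. Rat cortical cultures, compound present throughout.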

[4] = CCTE_Shafer_MEA_dev_mutual_information_norm: CCTE's Neural Network Formation Assay for Mutual Information Normalization, Shafer Lab (AID 2284091)
Outline: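 Neurons from rat cortex were seeded at 1.5 x 10^5 cells/well onto PEI-coated MEAs in a laminin drop, then exposed to compound from day 0 for twelve days. Network recordings on four days gave mutual information, summarised by AUC relative to DMSO.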

[5] = CCTE_Shafer_MEA_dev_correlation_coefficient_mean: CCTE's Neural Network Formation Assay for Mean Correlation Coefficient, Shafer Lab (AID 2284093)
Outline: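 Primary rat cortical neurons on PEI-coated 48-well MEA plates (16 electrodes/well) were exposed from plating day 0 through DIV12, with compound renewed at DIV5 and 9. Pairwise spike correlations were averaged per well; trapezoidal AUC across DIV5, 7, 9, 12.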

[6] = IUF_NPC1b_proliferation_BrdU_72hr: Leibniz Research Institute for Environmental Medicine (IUF) 72-hour Neural Progenitor Cell Bromodeoxyuridine (BrdU) Proliferation Assay (NPC1b) (AID 2284207)
Outline: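 Luminescent BrdU ELISA measured DNA synthesis during the last 16 h of a 72 h exposure of primary human neural progenitor spheres grown with EGF and FGF. Signal was fitted relative to DMSO controls.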

[7] = IUF_NPC1a_proliferation_area_72hr: Leibniz Research Institute for Environmental Medicine (IUF) 72-hour Neural Progenitor Cell Proliferation Area Assay (NPC1a) (AID 2284208)
Outline: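 Measured in 3D suspension: each well held one primary hNPC sphere grown with EGF and FGF at pH 7.2-7.6. Compound stayed on for 72 h, then area was imaged; spheres lacking growth factors defined reduced proliferation.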

[8] = IUF_NPC1_viability_72hr: Viability Assessment at 72 hours in the Leibniz Research Institute for Environmental Medicine (IUF) Neural Progenitor Cell Proliferation Assay (NPC1) (AID 2284209)
Outline: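 Viability was measured by resazurin-to-resorufin fluorescence (alamar blue) after 72 h of continuous exposure without compound renewal. Each well held one hNPC sphere (gestational week 16-19 fetal cortex, 0.25-0.35 mm) cultured in EGF/FGF proliferation medium at 37C and pH 7.2-7.6.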

[9] = CCTE_Mundy_HCI_Cortical_Synap_Neur_Matur_BPCount: CCTE's Synaptogenesis and Neurite Maturation Assay in rat cortical cells for Branch Point Count, Mundy Lab (AID 2284211)
Outline: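 HCI read-out of branch points from MAP2/synaptophysin/Hoechst immunofluorescence; rat cortical cultures, AraC DIV 5, dosing DIV 7, fixed DIV 12; fit in positive direction vs DMSO baseline.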

[10] = CCTE_Mundy_HCI_Cortical_NOG_NeuriteCount: CCTE's Neurite Outgrowth Assay in rat cortical cells for Neurite Count, Mundy Lab (AID 2284212);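 also: cells fixed about two days after chemical exposure began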
Outline: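 Rat cortical primary cells; compound added 2 h post-plating, 1/10 dilution of working solution. Anti-betaIII-tubulin/AF488 ICC; ArrayScan neurite count vs DMSO.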

[11] = CCTE_Mundy_HCI_Cortical_NOG_NeuriteLength: CCTE's Neurite Outgrowth Assay in rat cortical cells for Neurite Length, Mundy Lab (AID 2284213)
Outline: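 First, rat primary cortical cells were plated and, 2 h later, given test chemical as a 1/10 dilution. Finally, βIII-tubulin immunostaining enabled automated imaging of neurite length.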

[12] = CCTE_Mundy_HCI_Cortical_Synap_Neur_Matur_NeuriteSpotCountPerNeuron: CCTE's Synaptogenesis and Neurite Maturation Assay in rat cortical cells for Neurite Spot Count per Neuron Count, Mundy Lab (AID 2284215)
Outline: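 Developing rat cortical neurons, with glia suppressed by AraC, are exposed to chemicals from DIV 7 to DIV 12. Automated fluorescence imaging of MAP2-labelled neurites and synaptophysin puncta yields a count per neuron, normalised against DMSO wells.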

[13] = CCTE_Shafer_MEA_acute_LDH: CCTE's Lactate Dehydrogenase Assay for Cytotoxicity in the Neural Acute Assay, Shafer Lab (AID 2284086; active = hit-call score of the fitted dose curve at least 0.9, where 1 is the maximum;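 also: active means LDH release rises above DMSO vehicle level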)
Outline: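 LDH released during 40 min compound exposure of primary rat cortical cultures, quantified by absorbance at 490 nm in collected medium. Fitting direction positive versus DMSO vehicle.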

Measured: outcome

Cc1ccc(N=CN(C)C=Nc2ccc(C)cc2C)c(C)c1
inactive: [1]

CN/C(=N\[N+](=O)[O-])NCc1cnc(Cl)s1
not listed: [1] | [13]
inactive: all other assays above

CC(C)N1C(=O)N(c2ccccc2)CSC1=NC(C)(C)C
inactive: [1] | [13]
